Laboratory results as given in PubChem BioAssay AID1851 (National Center for Advancing Translational Sciences (NCATS), 2009).
Several values for one entry are separate records, joined by “and”; a condition that tells them apart may be missing. Equal entries are not always repeated. The whole screen tested about 16,000 compounds, of which about 5,800 (36%) were called active. Another 23% or so got no clear call; they are omitted. The list shows a part of the results. Values without a mark were called inactive. Calls follow the shape of the dose curve; as a rule, active = well fitted curve in the direction sought with a large enough effect; inconclusive = small, poorly fitted or top-dose-only effect, or effect the other way; inactive = no such curve, though single readings can be large or run the other way.

Target: Cytochrome P450 2C19 (Homo sapiens) (UniProt P33261)
Experiment: Cytochrome panel assay with activity outcomes
Conditions: recombinant CYP, pro-luciferin dealkylation, luminescence, p450-cyp2c19; series mostly up to 57.1 µM; activity, negative = inhibition: at the top concentration
% is scaled to controls: 0 for no effect and ±100 for the full control effect.

Sequence of Cytochrome P450 2C19 (Homo sapiens) (P33261 whole entry, looked up): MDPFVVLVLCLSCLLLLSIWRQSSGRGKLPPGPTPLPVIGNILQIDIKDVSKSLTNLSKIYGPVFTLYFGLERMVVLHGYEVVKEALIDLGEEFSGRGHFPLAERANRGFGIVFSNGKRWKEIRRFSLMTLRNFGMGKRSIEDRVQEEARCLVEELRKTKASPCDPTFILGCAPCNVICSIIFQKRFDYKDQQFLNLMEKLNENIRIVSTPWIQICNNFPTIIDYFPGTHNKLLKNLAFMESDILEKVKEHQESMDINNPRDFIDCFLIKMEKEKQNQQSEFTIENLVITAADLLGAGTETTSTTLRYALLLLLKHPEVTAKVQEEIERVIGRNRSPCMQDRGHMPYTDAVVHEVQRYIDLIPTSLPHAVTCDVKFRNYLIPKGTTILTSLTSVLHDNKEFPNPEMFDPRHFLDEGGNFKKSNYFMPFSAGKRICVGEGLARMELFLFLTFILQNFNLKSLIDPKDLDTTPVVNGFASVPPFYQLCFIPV

Compared with `COc1ccccc1CN1CC[C@@]2(CCCN(C(=O)Oc3ccccc3)C2)C1`, `CN1CC[C@@]2(CCCN(C(=O)Oc3ccccc3)C2)C1` is higher in “activity, negative = inhibition” value: -33.4% for the first, -1.21% for the second.

First: O[Si@](CCCN1CCCCC1)(c1ccc(F)cc1)C1CCCCC1
Second: c1ccc2sc(C3(N4CCCCC4)CCCCC3)cc2c1
The “activity, negative = inhibition” value of the first is higher: -23.4% for the first, -26.2% for the second.

Going from `C[C@@]12C=CC(=O)C=C1CC[C@@H]1C2=CC[C@]2(C)[C@@H]1CC[C@H]2C(=O)CN1CCN(c2cc(N3CCCC3)nc(N3CCCC3)n2)CC1` to `C[C@@]12CC[C@H]3[C@@H](CCC4=C(O)C(=O)CC[C@]43C)[C@H]1CCC2=O`, the “activity, negative = inhibition” value falls from -31% to -47.2%.

Compared with `CCCN1CCc2cccc3c2[C@@H]1Cc1ccc(O)c(O)c1-3`, `O=c1c(O)c(-c2ccc(O)c(O)c2)oc2cc(O)cc(O)c12` is higher in “activity, negative = inhibition” value: 7.56% for the first, 18.3% for the second.

Compared with `O=c1[nH]c(=O)n([C@H]2C[C@H](O)[C@H](CO)O2)cc1/C=C\Br`, `N[C@H](C(=O)O)c1cc(=O)[nH]o1` is lower in “activity, negative = inhibition” value: 19.9% for the first, -5.58% for the second.

First: c1cnc(N2CCC3(CCNCC3)CC2)nc1
Second: c1csc(CN2CC[C@@]3(CCCNC3)C2)n1
The “activity, negative = inhibition” value of the first is higher: -11.8% for the first, -36.5% for the second.

Compared with `COc1cc(C=C(C#N)C#N)cc(O)c1O`, `Cc1cc2c(C(C)C)c(O)c(O)c(C=O)c2c(O)c1-c1c(C)cc2c(C(C)C)c(O)c(O)c(C=O)c2c1O` is lower in “activity, negative = inhibition” value: 13.5% for the first, -44.4% for the second.

First: NP(N)(=O)NC(=O)c1ccc(F)cc1
Second: c1ccc2cc(CC3=NCCN3)ccc2c1
The “activity, negative = inhibition” value of the first is higher: 3.06% for the first, -11.6% for the second.

Going from `N#CCCN` to `Nc1ncnc2c1ncn2[C@@H]1O[C@@H](COP(=O)(O)CP(=O)(O)OP(=O)(O)O)[C@H](O)[C@@H]1O`, the “activity, negative = inhibition” value falls from 18.2% to 0.925%.

`Cn1c(O)c(C(c2ccccn2)c2c(O)n(C)c(=S)n(C)c2=O)c(=O)n(C)c1=S` was tested, and the “activity, negative = inhibition” value was -17.6%.

For `CN(C)CCN(C)CCc1ccc(Cl)c(Cl)c1`, the AC50 was 10 µM (active).
`CN(CCc1ccc(Cl)c(Cl)c1)[C@H]1CCCC[C@H]1N1CCCC1` was tested, and the AC50 was 15.8 µM (active).
`COc1ccc(Cn2c(N)c(C(=O)NCc3ccco3)c3nc4ccccc4nc32)cc1` was tested, and the AC50 was 2.51 µM (active).
For `CC(C)CCn1c(N)c(C(=O)NCc2cccs2)c2nc3ccccc3nc21`, the AC50 was 2.51 µM (active).
`CCCCn1c(N)c(C(=O)NCc2cccs2)c2nc3ccccc3nc21` was tested, and the AC50 was 3.98 µM (active).
In the case of `CC[C@@]1(c2ccc(N)cc2)CCC(=O)NC1=O`, the AC50 is reported as “inactive”.
`COc1ccc2c(c1)CN([C@H](C)[C@@H]1CC[C@@H]3[C@H]4CC[C@H]5C[C@@H](O)CC[C@@]5(C)[C@H]4CC[C@]31C)CO2` was tested, and the AC50 was 1 µM (active).
With `CS(=O)(=O)N1CCCC(C(=O)N2CCC3(CC2)OCCO3)C1` (centres undefined) the AC50 was 10 µM (active).
In the case of `COc1ccc2c(c[n+](C)c3c4cc5c(cc4ccc23)OCO5)c1OC`, the AC50 is reported as 10 µM (active).
In the case of `CC(Oc1ccc(-c2ccccc2)cc1)C(=O)O` (centres undefined), the AC50 is reported as 28.2 µM (active).
With `S=P(C1CCCCC1)(C1CCCCC1)[C@H](c1cccnc1)N1CCCC1` the AC50 was 1.26 µM (active).
In the case of `CCCCN1C(=O)/C(=C\c2ccco2)C(=O)N(CCc2ccccc2)C1=O`, the AC50 is reported as 10 µM (active).
With `NC(=O)c1ccc(-c2nc(-c3ccc4c(c3)OCO4)c(-c3ccccn3)[nH]2)cc1` the AC50 was 2.51 µM (active).
In the case of `COC(=O)C(O)(c1c(C)[nH]c2ccccc12)C(F)(F)F` (centres undefined), the AC50 is reported as 5.01 µM (active).

First: COc1ccc2c(c1)C13CCCC[C@@H]1C(C2)N(C)CC3 (some centres undefined)
Second: COC(=O)[C@@H]1[C@@H]2C[C@H]3c4[nH]c5cc(OC)ccc5c4CCN3C[C@@H]2C[C@H](OC(=O)/C=C\c2cc(OC)c(OC)c(OC)c2)[C@H]1OC
The “activity, negative = inhibition” value of the first is higher: 21.6% [at 25.6 µM] for the first, 9.48% [at 25.6 µM] for the second.

Going from `C[C@@H]1O[C@H](O[C@@H]2CC[C@@]3(C=O)[C@H]4CC[C@@]5(C)[C@@H](C6=CC(=O)OC6)CC[C@@]5(O)[C@@H]4CC[C@]3(O)C2)C[C@H](O)[C@@H]1O` to `C[C@@]12CC[C@H](O)C[C@@H]1CC[C@H]1[C@H]2CC[C@@]2(C)[C@@H](C3=CC(=O)OC3)CC[C@]12O`, the “activity, negative = inhibition” value rises from 17.6% [at 25.6 µM] to 29% [at 25.6 µM].

First: CC(=O)OCC(=O)[C@@H]1CC[C@H]2[C@H]3CC[C@H]4C[C@@H](O)CC[C@]4(C)[C@@H]3C(=O)C[C@@]12C
Second: CC1=C2[C@@H]3OC(=O)[C@@H](C)[C@@H]3CC[C@]2(C)C=CC1=O
The “activity, negative = inhibition” value of the first is higher: -17.1% [at 25.6 µM] for the first, -26.3% [at 25.6 µM] for the second.

`C[N+]12CCC(CC1)[C@@H](OC(=O)C(O)(c1ccccc1)c1ccccc1)C2` and `COC1=C[C@H]2C3=C([C@H]2C1=O)[C@H](NC(C)=O)CCc1cc(OC)c(OC)c(OC)c13` are the same in “activity, negative = inhibition” value: -15.4% [at 25.6 µM] for the first, -15.4% [at 25.6 µM] for the second.

First: C[C@H](Br)C(=O)c1ccc2cc(Br)c3ccccc3c2c1
Second: O[C@@H](c1cc(-c2ccccc2)nc2c1ccc1ccccc12)[C@@H]1CCCCN1
The activity, negative = inhibition of the first is higher: -42.1% [at 11.4 µM] for the first, -42.2% [at 11.4 µM] for the second.

First: CCC1=C(C[C@H]2NCCc3cc(OC)c(OC)cc32)C[C@H]2c3ccccc3CCN2C1
Second: COc1ccc2cc1Oc1ccc(cc1)C[C@H]1c3cc(c(OC)cc3CCN1C)Oc1c(OC)c(OC)cc3c1[C@@H](C2)N(C)CC3
The activity, negative = inhibition of the first is higher: -4.76% [at 11.4 µM] for the first, -36.6% [at 11.4 µM] for the second.

Compared with `CSCC[C@@H](N)P(C)(=O)O`, `N[C@@H](CP(=O)(O)O)C(=O)O` is lower in activity, negative = inhibition: 29.3% [at 11.4 µM] for the first, 9.32% [at 11.4 µM] for the second.

First: C[N+]1(C)[C@@H]2CC(OC(=O)[C@@H](CO)c3ccccc3)C[C@@H]1[C@H]1O[C@H]12 (some centres undefined)
Second: O=C(O)C(C(=O)O)P(=S)(S)c1ccccc1 (centres undefined)
The activity, negative = inhibition of the first is higher: 26.7% [at 11.4 µM] for the first, 23.5% [at 11.4 µM] for the second.

Compared with `C[C@@H]1O[C@H](OC2[C@@H](O)[C@H](O)C(O)[C@H](O)[C@H]2O)[C@@H](N)C[C@@H]1N=C(N)C(=O)O` (some centres undefined), `CS(=O)(=O)O[C@H]1CN2CCC1CC2` is higher in activity, negative = inhibition: 19% [at 11.4 µM] for the first, 20.2% [at 11.4 µM] for the second.

Going from `CC1(C)CCC(C)(C)c2c1ccc(O)c2Cc1c(O)ccc2c1C(C)(C)CCC2(C)C` to `CC(C)C(=O)CP(=O)(O)O`, the activity, negative = inhibition rises from -38.9% [at 11.4 µM] to 8.85% [at 11.4 µM].

For `N=C(N)SCc1ccc(Cl)c2ccccc12` (tested in a mixture with another compound), the activity, negative = inhibition was -27.8% [at 11.4 µM] and -26.6% [at 11.4 µM].
